sEH activator – increases human soluble epoxide hydrolase activity; purified human sEH enzymatic activity, activator screen; activation, % at 2 µM; 0.04% of 91,000 active; P34913; in the data active means activation above about 37%
Target sequence (P34913 whole entry, looked up): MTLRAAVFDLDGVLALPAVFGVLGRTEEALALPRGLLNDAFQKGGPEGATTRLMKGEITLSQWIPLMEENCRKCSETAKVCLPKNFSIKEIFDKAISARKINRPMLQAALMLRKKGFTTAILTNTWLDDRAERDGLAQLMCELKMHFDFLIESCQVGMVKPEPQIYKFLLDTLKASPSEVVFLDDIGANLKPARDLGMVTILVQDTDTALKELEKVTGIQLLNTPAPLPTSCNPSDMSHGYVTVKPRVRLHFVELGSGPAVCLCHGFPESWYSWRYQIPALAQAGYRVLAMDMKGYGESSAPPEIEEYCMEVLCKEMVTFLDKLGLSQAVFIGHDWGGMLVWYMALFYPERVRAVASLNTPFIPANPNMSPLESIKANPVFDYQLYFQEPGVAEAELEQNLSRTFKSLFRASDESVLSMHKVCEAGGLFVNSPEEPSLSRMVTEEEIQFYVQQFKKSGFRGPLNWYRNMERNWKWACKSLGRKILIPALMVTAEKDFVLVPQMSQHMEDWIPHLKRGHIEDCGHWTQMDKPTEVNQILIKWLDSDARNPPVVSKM
PTPN22 inh 2 – blocks human PTPN22 phosphatase activity | Q9Y2R2 | recombinant LYP catalytic domain, DiFMUP fluorescence | inhibition, % at 2 µM | 0.21% of 96,000 active;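 active means inhibition at 2 µM at or above a set limit, the screen mean plus 3 SD, cut at about 24% in these data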;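 further: 0% = DMSO with enzyme and 100% = enzyme fully blocked by orthovanadate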
sEH inhibitor – inhibitors of human soluble epoxide hydrolase; P34913; recombinant human sEH enzymatic activity assay; inhibition, % at 2 µM; 0.34% of 91,000 active; in the data active means inhibition above about 80%
Measles CPE – protection of cells from measles virus; 1.5% of 140,000 active; Measles virus-infected cells, CPE protection, absorbance; protection (pct of control), % at 4 µM; in the data active means protection mostly above about 24%, no sharp cut-off; inactive means mostly below about 26%
LYP act – increases human PTPN22 phosphatase activity | Q9Y2R2 | recombinant LYP, DiFMUP fluorescence; 0 = plate median, 100 = signal doubled | activation, % at 2 µM | 0.11% of 96,000 active | AID 697;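 active means activation at 2 µM above a set limit, the mean plus 5 SD, cut at about 37% in these data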
* hit, by the source's call; nt = not tested or not shown. An excerpt weighted towards active compounds, which were near 1.7% of everything screened.

SMILES	sEH activator	PTPN22 inh 2	sEH inhibitor	Measles CPE	LYP act
Cc1ccc(N2C(=O)C3NN=C(C(=O)OCc4ccccc4)C3C2=O)c(C)c1 (stereo unspecified)	nt	nt	nt	4.7	nt
CCC(C)C(=O)Nc1ccc(OC)cc1[N+](=O)[O-] (stereo unspecified)	nt	nt	nt	5.5	nt
O=C(Nc1ccccn1)c1ccc(Br)c(S(=O)(=O)N2CCCCC2)c1	nt	nt	nt	7.5	nt
Cc1cc(C)n2nc(-c3ccc(F)cc3)nc2n1	-9.9	-5.8	7.4	23.4*	7.7
Cc1ccc(-n2c(C)cc(-c3csc(N)n3)c2C)cc1	nt	nt	nt	51.7*	nt
CCOC(=O)CSc1nc2ccc(NC(=O)CSc3nnnn3Cc3ccccc3)cc2s1	-27.9	-2.5	30.2	9.1	-4.8
COC(=O)c1sccc1NC(=O)c1csc(C)c1	-2.5	11.9	-2.9	25.4*	-13.4
O=C(O)c1ccc(NC(=S)Nc2ccccc2)cc1	nt	nt	nt	5.2	nt
CCOc1cc(C)c(-c2onc(C(F)(F)F)c2-c2csc(C)n2)c(O)c1	6.3	2.4	-8.0	45.0*	-0.4
CCC(C)(C)n1nnnc1C(c1ccc(OC)c(OC)c1)N1CCN(c2ccc(OC)cc2)CC1 (stereo unspecified)	1.2	0.4	-3.6	59.2*	0.7
COc1cccc(CSc2nc3cc4c(cc3cc2C)OCCO4)c1	nt	nt	nt	14.8	nt
Cc1cccc(C(=O)N2CCC(Cc3ccccc3)CC2)c1[N+](=O)[O-]	nt	nt	nt	4.0	nt
Cc1cccc(-n2nc3c(c2NC(=O)c2ccco2)CSC3)c1C	-5.5	2.8	6.9	27.9*	-4.5
O=C1c2ccccc2C(=O)N1CCc1csc(-c2ccccc2)n1	19.9	-8.6	-22.3	39.0*	5.9
COc1ccc(C(=O)Cn2nnc(-c3ccccc3NC(=O)C3CCCCC3)n2)cc1	-4.9	13.0	2.6	32.2*	-13.8
Cc1cc(C(C)(C)C)cc(C)c1COC(=O)C1CCC(=O)N1 (stereo unspecified)	-1.0	27.1*	0.5	4.6	-28.5
Cc1nn(-c2ccccc2)c(Cl)c1/C=N/Nc1ccc(Cl)c(C(=O)O)c1	nt	nt	nt	19.1	nt
O=C(Nc1ccc(Cl)c(Cl)c1)N(CCCN1CCOCC1)Cc1cccs1	4.8	-4.9	-6.4	0.6	1.5
O=c1oc(-c2ccc(Br)o2)nc2ccccc12	12.2	-14.6	-13.7	4.7	13.6
CCOC(=O)NC(=O)CSc1nnnn1-c1ccc(Cl)cc1	-6.9	-3.9	5.4	41.8	0.7
CCC(Oc1ccccc1)C(=O)Nc1cc(C)on1 (stereo unspecified)	-0.1	3.0	-0.1	15.6	-5.3
Cc1cccc(/C(N)=N/OC(=O)COc2ccc(Cl)c(C)c2)c1	nt	nt	nt	23.3*	nt
COc1ccc(/C=N/NC(=O)CC2N=C(Cc3ccccc3)NNC2=O)cc1OC (stereo unspecified)	nt	nt	nt	27.8*	nt
CN(C)S(=O)(=O)c1ccc(NC(=O)c2c(F)cccc2Cl)cc1	nt	-5.9	nt	0.4	2.3
O=C(O)COc1ccc(NC(=O)c2cccs2)cc1	-7.8	-4.5	12.3	48.4*	3.6
SMILES	sEH activator	PTPN22 inh 2	sEH inhibitor	Measles CPE	LYP act
CCc1cccc(NC(=O)C2CCCC2)c1	6.3	1.1	-4.2	14.1	2.3
CC1(C)Cc2ccccc2-c2nnc(C(F)(F)F)n21	nt	nt	nt	40.6*	nt
O=C1c2ccccc2C(=O)N1CCc1csc(-c2ccc(F)cc2)n1	-7.1	-1.8	9.2	24.7	5.2
O=C(CCN1CCOCC1)Nc1c(-c2ccccc2)c2cc(Br)ccc2[nH]c1=O	3.8	-9.8	-5.5	5.0	6.4
CCOC(=O)c1c(NC(=O)C2COc3ccccc3O2)sc2c1CC(C)(C)NC2(C)C (stereo unspecified)	nt	nt	nt	47.0*	nt
Cc1ccc(-c2nnc(CSc3nc(C(C)C)nc4sc(C)c(C)c34)o2)cc1	-1.2	6.3	6.2	7.3	-6.7
O=C(O)c1ccc(CSc2nnnn2C2CCCCC2)cc1	-7.5	-14.1	7.1	30.0*	8.4
Cc1cccc(NC(=S)NNC(=O)Cc2ccccc2)c1	nt	nt	nt	3.4	nt
N#CC12CCCCC1CC1CCCCC1(C#N)N2Cc1cccnc1 (stereo unspecified)	nt	3.6	nt	112.9*	-6.1
COc1ccc(CCNC(=O)c2ccc(-c3ccc([N+](=O)[O-])cc3Cl)o2)cc1	nt	nt	nt	11.0	nt
COc1ccccc1NS(=O)(=O)c1cccc(NC(=O)Cc2cccs2)c1	nt	nt	nt	24.4	nt

From PubChem BioAssay
